TSHR antag: Antagonists of the Thyroid Stimulating Hormone Receptor: HTS campaign; AID 504810, 2011; activity change, negative = inhibition, % at 11.5 µM; 330,000 tested, 0.2% active; TSHR-expressing cells, TSH-stimulated cAMP HTRF, 2 h; active compounds read low; Thyrotropin receptor (Homo sapiens), P16473;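 active means activity change below a set negative limit, meaning inhibition stronger than a set level, cut at about -70% in these data; inconclusive means activity change between two set negative limits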
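TSHR-expressing cells were treated with compounds, then stimulated with TSH at EC80 (4nM final) for 2 hours at 37 deg C. Cellular cAMP was measured by HTRF competition between lysate cAMP and cAMP-d2 for a cryptate-labelled anti-cAMP antibody.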
B2AR arrestin: qHTS assay of beta-arrestin-biased ligands of beta2-adrenergic receptor; Beta-2 adrenergic receptor (Homo sapiens), P07550; beta-arrestin recruitment to beta2AR, cell-based reporter; Potency, µM (titrated, usually from 46.1 µM), inactives show top-dose activation, usual class: activators; 330,000 tested, 0.02% active; AID 492947, 2010;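 further: potency means the concentration at half of the fitted maximal effect; 0% = DMSO controls and full agonism = EC100 isoproterenol or metaproterenol; nearly all actives have a fitted effect of over 65% in size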
Gal4-VP16 FLuc: VP16 counterscreen qHTS for inhibitors of ROR gamma transcriptional activity; AID 2546, 2010; Potency, µM (top dose mostly 53.6 µM), for the others: at the highest dose activity, negative = inhibition, usual class: inhibitors; 310,000 tested, 3.5% active; Drosophila S2 Gal4-VP16 UAS-luciferase, luminescence, 20 h;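 further: Gal4-VP16 expression switched on by copper sulfate through the metallothionein promoter; potency means the concentration at half of the fitted maximal effect; nearly all actives have a fitted effect of over 50% in size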
ELG1 repair inh: qHTS screen for small molecules that inhibit ELG1-dependent DNA repair in human embryonic kidney (HEK293T) cells expressing luciferase-tagged ELG1 | HEK293T ELG1-luciferase reporter, luminescence, 16 h; DNA damage induced by 5-fluorouridine | Potency, µM (titrated, usually from 46.1 µM), for the others: at the top dose activity change, negative = inhibition, usual class: inhibitors | 330,000 tested, 2.3% active; further: potency means the concentration at half of the fitted maximal effect; nearly all actives have a fitted effect of over 55% in size
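Quantitative HTS, concentration-response format. 2,000 cells/well co-treated with 5-fluorouridine and compound, 16 hr in 5% CO2 at 37 °C; ONE-Glo luminescence read after 30 min.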
RORgamma inh: qHTS for inhibitors of ROR gamma transcriptional activity; Nuclear receptor ROR-gamma (Mus musculus), P51450; Drosophila S2 Gal4-RORgamma UAS-luciferase reporter, 20 h; Potency, µM (doses to about 53.6 µM), without a hit: at the top dose activity change, negative = inhibition, most hits filed as inhibitors; 310,000 tested, 5.4% active; AID 2551, 2010; further: potency means the concentration at half of the fitted maximal effect; nearly all actives have a fitted effect of over 60% in size
Target sequence (P51450 whole entry, looked up, the tested form may be a part): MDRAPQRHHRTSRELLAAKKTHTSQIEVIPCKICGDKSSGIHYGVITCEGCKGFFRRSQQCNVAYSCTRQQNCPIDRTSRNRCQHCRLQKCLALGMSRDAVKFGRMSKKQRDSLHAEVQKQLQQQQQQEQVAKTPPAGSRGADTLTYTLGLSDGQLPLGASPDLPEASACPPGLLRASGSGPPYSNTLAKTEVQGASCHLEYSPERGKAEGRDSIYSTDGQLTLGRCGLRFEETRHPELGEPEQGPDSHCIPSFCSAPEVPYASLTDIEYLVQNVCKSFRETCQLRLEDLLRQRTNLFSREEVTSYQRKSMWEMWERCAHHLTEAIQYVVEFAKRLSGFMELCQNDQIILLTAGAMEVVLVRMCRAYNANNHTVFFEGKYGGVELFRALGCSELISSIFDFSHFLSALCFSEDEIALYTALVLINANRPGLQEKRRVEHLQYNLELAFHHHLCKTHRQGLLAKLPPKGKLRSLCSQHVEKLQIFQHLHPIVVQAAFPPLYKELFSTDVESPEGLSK
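Stably transfected Drosophila Schneider cells are the test system, with ROR gamma fused to Gal4 and luciferase under UAS control; luminescence is read after 20 hr of 700 uM copper sulfate induction at ambient temperature.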
* hit, by the source's call; ? = inconclusive; nt = no result shown; [ ] = another dose, or the depositor's remark. In the library only some 7.5% were active in any assay of this set; here they are far more common. Unless noted, the call rests on the fitted dose curve; in most records, active means well fitted curve in the direction sought with a large enough effect; inconclusive means small, poorly fitted or top-dose-only effect, or another doubt; inactive means no such curve, though single readings can be large; an effect the other way counts as inactive or inconclusive. Unless noted, on the % scale 0 is the no-effect control and ±100 the full control effect.

SMILES | TSHR antag | B2AR arrestin | Gal4-VP16 FLuc | ELG1 repair inh | RORgamma inh
CCOC(=O)/C(=C\C=C1/Sc2cc(OCC)c(OCC)cc2N1CC)C(C)=O | -5 | -1% | -7% | 16µM* | 40%
CC(CCc1ccccc1)NC(=O)c1ccc(C(=O)NC(C)CCc2ccccc2)cc1 (centres undefined) | 2 | 0% | -5% | 5.2µM* | 4%
COCCn1c(CCc2ccccc2)n[nH]c1=S | -10 | 0% | ? | 15% | 11µM*
COc1ccccc1N1CCN(C(=O)CCC(=O)N2CCN(c3ccc(F)cc3)CC2)CC1 | -124* | -1% | -28% | ? | 24%
Cc1sc2ncnc(NCC(O)c3ccccc3)c2c1C (centres undefined) | -20 | 0% | 16µM* | -3% | ?
CCOC(=O)/C(C)=C1\NC(C)(C)Cc2ccccc21 | -3 | -1% | -5% | -3% | -14%
CC(c1ccccc1)n1c(SCC(=O)N2CC(=O)Nc3ccccc32)nc2ccccc2c1=O (centres undefined) | -8 | -1% | -8% | ? | 34%
O=C(Nc1nc2ccccc2s1)NC1CCCCC1 | -6 | 0% | -46% | ? | 13µM*
CCN(CC)Cc1nc2c(c(=O)[nH]1)C(CC)(CC)Cc1ccccc1-2 | -1 | 0% | 5µM* | -6% | 1.6µM*
COc1ccccc1NC(=S)NCc1ccco1 | 12 | 0% | 14% | 1% | 11%
COc1ccc(C2CC(c3ccccc3)Oc3cc(C)c(Cl)c(C)c32)cc1 (centres undefined) | nt | nt | -2% | nt | -7%
COc1ccc(/C=C(\NC(=O)c2ccccc2)C(=O)N/N=C/c2ccncc2)cc1 | 6 | 0% | -1% | -1% | 30%
CC(C)Cc1nnc(NC(=O)CSc2nc(O)c(-c3ccccc3)c(=O)[nH]2)s1 | 8 | 0% | -3% | ? | -2%
Cc1[nH]n(-c2ccccc2)c(=O)c1N=Nc1nccs1 | -9 | -1% | 5.6µM* | ? | 5.6µM*
COC(=O)[C@@]1(Cc2ccccc2)[C@H]2c3cc(C(=O)N(C)C)n(Cc4c(CO)[nH]cc(C)c4=O)c3C[C@H]2CN1C(=O)c1ccccc1 | nt | nt | -12% | nt | 38%
CC1(c2ccc(Cl)cc2)NC(=O)N(CC(=O)N2CCc3ccccc32)C1=O (centres undefined) | nt | 0% | nt | 22% | nt
CCCOc1ccc(C(=O)NNC(=S)NC(=O)c2cc(-c3ccccc3)nc3ccccc23)cc1 | -5 | 0% | -18% | -3% | 7.1µM*
Cc1ccc(/C=C\c2nccc3c2[nH]c2ccccc23)cc1 | 4 | -1% | 3.2µM* | ? | 0.63µM*
CCOC(=O)c1cnc2ccccc2c1NCCc1ccc(OC)c(OC)c1 | -7 | -1% | -4% | ? | -42%
O=C(COc1ccccc1)Nc1ncccn1 | 0 | 0% | 5% | ? | 38%
C=CCn1c(=S)[nH]c2sc3c(c2c1=O)CCC3 | 10 | 0% | ? | -20% | 0.1µM*
CC(C)(C)c1ccc(OCc2ccc(C(=O)NCc3cccnc3)o2)cc1 | 9 | 0% | 1.4µM* | ? | ?
CCOc1ccc(-c2c(C(=O)N/N=C/c3cccs3)nnn2-c2nonc2N)cc1 | -9 | -1% | 6.3µM* | -6% | 2.2µM*
Cc1ccc2nc(-c3ccc(NC(=O)COC(=O)c4ccc(=O)[nH]c4)cc3)sc2c1 | 12 | -1% | 5µM* | ? | 0.28µM*
Cc1ccc(-n2c(C)c3c(C)nnc(C)c3c2C)cc1C | -2 | 0% | -22% | -11% | ?
SMILES | TSHR antag | B2AR arrestin | Gal4-VP16 FLuc | ELG1 repair inh | RORgamma inh
CCCC[C@H]1CCCO[C@@](C(=O)NCCN2CCOCC2)(C(F)(F)F)C1 | nt | nt | 0% | nt | 7%
COc1ccc(NC(=O)c2cc(-c3ccccc3)nc3c2c(C)nn3-c2ccccc2)c(OC)c1 | 0 | 0% | -19% | -27% | -38%
CCc1ccc2nc(/N=C(\N)NC(=O)c3ccccc3)nc(C)c2c1 | -11 | -1% | 5% | -3% | -2%
Cc1c([N+](=O)[O-])c2ccc(O)cc2n1-c1ccccc1 | 0 | -1% | -9% | 4.6µM* | 0%
c1ccc(-c2nc(-c3ccccc3)c(Nc3ccc4ccccc4c3)o2)cc1 | nt | nt | -5% | nt | 2%
Cc1cccc(N2C(=O)CCC2=O)c1 | 2 | -1% | -4% | ? | -9%
Cc1ccc(C(=O)n2c(=S)nc3ccccn32)cc1 | -2 | 0% | ? | ? | 1.6µM*
Cc1noc(C)c1C(=O)N1CCC[C@@]2(CCN(C(c3ccccc3)c3ccccc3)C2)C1 | nt | nt | -3% | nt | -13%
CCc1nnc(NC(=O)CN2CCN(Cc3cccc(Cl)c3)CC2)s1 | 27 | 0% | ? | -16% | 2.5µM*
O=c1c(-c2cc(F)cc(F)c2)nc2cnc(N3CCNCC3)nc2n1Cc1ccc(F)cc1 | nt | nt | 4.5µM* | nt | 3.2µM*
O=C(O)CCSc1ncnc2sc(-c3ccccc3)cc12 | -14 | -1% | 5µM* | -4% | 1.8µM*
Cc1ccccc1OCC(=O)N/N=C/c1ccc2c(c1)OCCO2 | -3 | -1% | ? | 6% | -37%
O=C(Nc1nc2ccccc2n1CCN1CCOCC1)c1ccc(Cl)cc1 | 3 | -1% | 2.8µM* | 6% | 0.4µM*
COC(=O)NC(c1ccc(F)cc1)C(C(C)=O)C(=O)OC (centres undefined) | nt | nt | -2%[10 µM] | nt | -9%[10 µM]
CCOCCCNc1ncnc2c1[nH]c1ccccc12 | -10 | 0% | ? | 15µM* | 15%
CCc1ccc(S(=O)(=O)NC2CC(C)(C)NC(C)(C)C2)cc1 | 4 | 0% | -4% | -5% | 2µM*
O=C(NCCCn1ccnc1)c1ccc(N2CCCCCC2)c([N+](=O)[O-])c1 | 10 | 0% | 5% | 9.2µM* | 12%
COc1ccc(CCNc2ncnc3[nH]ncc23)cc1OC | -18 | 0% | 13µM* | ? | -27%
COc1ccccc1Nc1nc(N)nc(CN2CCc3ccccc3C2)n1 | -1 | -1% | ? | -29% | 11µM*
CSCC[C@H](NC(=O)[C@H](Cc1ccccc1)NC(=O)[C@H](Cc1cnc[nH]1)NC(=O)CNC(=O)[C@@H](NC(=O)[C@H](C)NC(=O)[C@H](Cc1c[nH]c2ccccc12)NC(=O)[C@H](CC(C)C)NC(=O)[C@H](CC(N)=O)NC(=O)CN)[C@@H](C)O)C(N)=O | nt | nt | 0% | nt | 11%
Fc1cccc2sc(Nc3nc4c(F)cccc4s3)nc12 | 5 | 0% | ? | -2% | 4.5µM*
O=C(C1CC(=O)N(c2ccccc2F)C1)N1CCOCC1 (centres undefined) | nt | 0% | nt | 0% | nt
COc1ccc(OC)c(C(C)NC(=S)NC2CCCCC2)c1 (centres undefined) | 8 | 0% | 4µM* | -14% | 4µM*
COc1ccc(C(=O)NNC(=O)CCn2nnc(-c3ccc(Cl)cc3)n2)cc1OC | -6 | -1% | -7% | 1% | -7%
